Many of the other results were omitted from the sample, so hits are more common in it than they were.
ER stress death: ER stress cell death inhibition; CSM14.1 thapsigargin ER stress survival, ATP luminescence; relative survival (cellular ATP), % at 15 µg/mL (by protocol); actives 0.33% (n = 48,000); AID 1010;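 active means survival measured by cellular ATP above 50% at 15 µg/ml in the first screen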;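 further: cell death triggered by about 15 µM thapsigargin; ATP read 24 h after thapsigargin was added; plate controls were thapsigargin with DMSO for no effect and DMSO without thapsigargin for full effect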
An asterisk follows results filed as active.

SMILES	ER stress death
O=C(/C=C/c1ccccc1)NC(=S)Nc1ccc(NC(=O)c2ccccc2)cc1	6
CC(NC(=O)c1ccc(S(=O)(=O)N2CCCCC2)cc1)C12CC3CC(CC(C3)C1)C2 (configuration not stated)	108*
Cc1ccnc(NC(=O)C(c2ccccc2)c2ccccc2)c1	86*
COc1cccc(NC(=O)CCN2C(=O)/C(=C/c3ccc(C)cc3)SC2=S)c1	8
CCCCOc1ccc(C2Nc3ccccc3NC3=C2C(=O)CC(C)(C)C3)cc1 (configuration not stated)	-3
COc1ccc(CCNC(=O)/C(=C/c2ccc(Cl)cc2)NC(=O)c2ccc(C)cc2)cc1OC	0
CCC(=O)N1c2ccccc2NC2=C(C(=O)CC(c3ccccc3)C2)C1c1cccnc1 (configuration not stated)	3
COCc1cc(C)nc(NNC(=S)Nc2ccccc2)c1C#N	3
CCOC(=O)C1C(=O)CC(C)(O)C(C(=O)OCC)C1c1ccc(OCC)cc1 (configuration not stated)	0
COc1ccc(C(=O)N/C(=C\c2ccccc2)C(=O)NCCCN(C)C)cc1	-1
COc1ccc(C(=O)N/C(=C\c2ccc(Cl)cc2)C(=O)NCC2CCCO2)cc1 (configuration not stated)	0
COc1ccc(C(=O)NCCOc2ccccc2F)cc1OC	10
COc1ccc(C2Nc3ccccc3NC3=C2C(=O)CC(c2ccccc2)C3)cc1 (configuration not stated)	22
O=C(NC(c1ccccc1)c1ccc2cccnc2c1O)c1ccccc1 (configuration not stated)	3
COP(=O)(OC)C(Nc1cc(Cl)cc(Cl)c1)c1cccc(O)c1 (configuration not stated)	-3
Cc1cc(C)cc(NC(=O)COc2ccc(Cl)cc2C)c1	0
CS(=O)(=O)N(CC(=O)O)c1ccc(F)cc1	0
O=C(c1ccc(Cl)cc1)N1CCN(c2cccc(Cl)c2)CC1	-4
CCOC(=O)C(O)C1CCc2c([nH]c3ccc(C)cc23)C1=O (configuration not stated)	-2
c1ccc(CCCN2CCN(C3CCN(Cc4ccccc4)CC3)CC2)cc1	-5
COc1ccc(C2=C/C(=C\c3cccnc3)C(=O)O2)cc1	2
COc1ccc(C2CC(=O)C3=C(C2)Nc2ccccc2NC3c2ccc3c(c2)OCO3)cc1 (configuration not stated)	5
O=C1CC(c2ccc3c(c2)OCO3)CC2=C1C(c1cc3c(cc1Br)OCO3)Nc1ccccc1N2 (configuration not stated)	6
COc1cc(OC)cc(C(=O)N2CCN(Cc3ccccc3C(F)(F)F)CC2)c1	73*
COc1ccc(C2CC(=O)C3=C(C2)Nc2ccccc2NC3c2ccccc2C)cc1 (configuration not stated)	99*
SMILES	ER stress death
COCCNC(=O)C(C)Sc1ccc(Cl)cc1 (configuration not stated)	3
CCOc1cc(C2Nc3ccccc3NC3=C2C(=O)CC(c2ccc(OC)cc2)C3)cc(Br)c1O (configuration not stated)	64*
CCC(Sc1nc2ccccc2s1)C(=O)Nc1cccc2ccccc12 (configuration not stated)	4
CCN1C(=O)/C(=C/c2cccc(OC)c2OC)C(=O)NC1=S	5
O=C1CC(c2ccc(Cl)cc2)CC2=C1C(c1cccs1)Nc1ccccc1N2 (configuration not stated)	68*
NC(=O)CSc1nc2sc3c(c2c(=O)n1-c1ccccc1)CCC3	-4
O=C1CCCC2=C1C(c1cccs1)Nc1ccc(C(=O)c3ccccc3)cc1N2 (configuration not stated)	-2
CN1CCN(NC(=O)CN2C(=O)/C(=C/c3ccccc3Cl)SC2=S)CC1	-6
O=C(/C=C/c1ccc([N+](=O)[O-])cc1)c1ccc(I)cc1	2
COc1ccc(N(Cc2ccc(C(=O)NC3CCCC3)cc2)S(=O)(=O)c2ccccc2)cc1	2
CCOC(=O)c1c(N2CCNCC2)c2ccccc2[nH]c1=O	6
O=C(Nc1ccccc1C(=O)N1CCCC1)c1cccc(F)c1	3
COc1ccc(N(CC(=O)NCc2ccccc2)S(=O)(=O)c2ccc(C)cc2)cc1OC	1
Cc1ccc(NC(=O)c2cccc(F)c2)cc1Cl	-2
COc1ccc(-c2nc(-c3cc(OC)c(OC)cc3OC)[nH]c2-c2ccc(OC)cc2)cc1	116*
COc1ccc(N=C2NC(=O)CS2)cc1	8
CC(C)COC(=O)C(C)Nc1n[nH]c(=O)[nH]c1=O (configuration not stated)	6
CCn1c2ccccc2c2cc(CN3CCN(Cc4cc(OC)c(OC)cc4OC)CC3)ccc21	-6
COc1ccc(C2CC(=O)C3=C(C2)Nc2ccccc2NC3c2ccc(O)cc2)cc1 (configuration not stated)	2
CC(=O)CC(=O)Nc1cc(Cl)ccc1C	65*
COc1ccccc1C1Nc2ccc(C(=O)c3ccccc3)cc2NC2=C1C(=O)CCC2 (configuration not stated)	10
CCOC(=O)c1cnn(-c2ncnc3sc(CC)cc23)c1N	9
COc1ccc(C2Nc3ccc(C(=O)c4ccccc4)cc3NC3=C2C(=O)CCC3)c(OC)c1 (configuration not stated)	3
CCOc1ccc(Nc2nc(-c3cccs3)cs2)cc1	0
CCOC(=O)c1c(C)nc(C)c(C(=O)OCC)c1-c1cccc(NC(=O)c2ccc(F)cc2)c1	115*
SMILES	ER stress death
O=C1c2ccccc2C(=O)N1CC#CCN1CCN(C(c2ccccc2)c2ccccc2)CC1	68*
c1cc(NCc2ccc3c(c2)OCO3)cc(-c2nc3ccccc3s2)c1	0
C/C(=C\c1ccccc1F)C(=O)c1c(C)cc(C)[nH]c1=O	3
O=C(NC(=S)Nc1cccc(NC(=O)c2ccco2)c1)c1ccc(Cl)cc1	-2
Cc1ccc(NC(=O)CC2SC(=Nc3ccccc3)N(c3ccccc3)C2=O)cc1 (configuration not stated)	-1
O=C(Nc1cccc2ccccc12)C1OC2OC3(CCCCC3)OC2C2OC3(CCCCC3)OC12 (configuration not stated)	115*
COc1ccc(N(Cc2ccc(C(=O)NC3CCCCC3)cc2)S(=O)(=O)c2ccccc2)cc1	9
COc1ccc(C(=O)N2CCN(Cc3cccc(Oc4ccccc4)c3)CC2)cc1OC	53*
O=C1CC(c2ccccc2)CC2=C1C(c1ccco1)Nc1ccccc1N2 (configuration not stated)	2
Cc1ccc(/C=C2/SC(=O)N(CNc3ccc(Br)cc3C)C2=O)cc1	0
Cc1ccc(C(=O)Nc2ccc(-c3nc4cc5ccccc5cc4[nH]3)cc2)cc1[N+](=O)[O-]	7
COc1cc(OC)c(OC)cc1CN1CCN(C(=O)c2ccc(OC)c(OC)c2)CC1	2

Screening results (PubChem)
